The source of these data is a collection of fitness landscapes (doi:10.1016/j.celrep.2020.107928).

In all, about 81,000 sequences were measured (“one-hybrid fitness for binding NBS DNA”: median about -0.1, highest 2% from about 0.36 on). The full list was thinned out, with the highest values kept by preference. Bounds are passed on as bounds.

First the molecules themselves.
B1: Caulobacter ParB omega fusion; a variant is named by its letters at X, in order, B8GW30 (parent)
chain: MESVVVGEPGMSEGRRGLGRGLSALLGEVDAAPAQAPGEQLGGSREAPIEILQRNPDQPRRTFREEDLEDLSNSIREKGVLQPILVRPSPDTAGEYQIVAGERAWRAAQRAGLKTVPIMVRELDDLAVLEIGIIENVQRADLNVLEEALSYKVLMEKFERTQENIAQTIGKSXSHVANXMRLLXLPDEVQSYLVSGELTAXHARAIAAAADPVALAKQIIEGGLSVRETEALARKAPNLSAGKSKGGRPPRVKDTDTQALESDLSSVLGLDVSIDHRGSTGTLTITYATLEQLDDLCNRLTRGI

This assay covers variants of B1. The assay can be described thus: one-hybrid fitness for binding NBS DNA (the Noc-binding site; scaled: cognate 1, non-cognate 0); higher = stronger binding. The following applies: with NBS DNA site. The method in brief: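 Values were rescaled so that cognate is 1 and non-cognate is 0. Each is a fitness, the log change in a variant's read ratio to wild type from Illumina reads of plasmids before and after selection, with three replicate libraries pooled and variants under 10 reads dropped. Selection of the Caulobacter ParB libraries, four specificity codons randomised, used E. coli USO with a HIS3 reporter, site 19 bp from the promoter, on M9-minus-histidine with 0.1 mM IPTG and 5 mM 3-AT for 48 hours at 37°C.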
Turning to CHYG, the “one-hybrid fitness for binding NBS DNA” value was at most 0.2.
With ASMD the figure was at most 0.2; with FIRR, at most 0.2; with MIQP, at most 0.2.
In the case of RIQT it was 0.329.
With RCQT the figure was 0.513.
RPQT: the “one-hybrid fitness for binding NBS DNA” value is at most 0.2.
In the case of QPVA it was at most 0.2.
Consider QCVA, for which the “one-hybrid fitness for binding NBS DNA” value is 0.298.
Consider QRKA, for which the “one-hybrid fitness for binding NBS DNA” value was determined as 0.692.
In the case of DRKA it was at most 0.2.
With NRKA the figure was at most 0.2; with QRVA, 0.511.
In the case of TSKG it was at most 0.2; in that of PRAV, at most 0.2.
TDDT: the “one-hybrid fitness for binding NBS DNA” value is at most 0.2.
In the case of IQLF it was at most 0.2; in that of LTEG, at most 0.2.
In the case of QNKN it was at most 0.2; in that of QNVR, at most 0.2.
On to QNRR, for which the “one-hybrid fitness for binding NBS DNA” value came to 0.439.
With QNDR the figure was at most 0.2; with QNYR, 0.203; with QNKR, 0.504.
In the case of MEGC it was at most 0.2; in that of QRHA, 0.629.
QKHA: the “one-hybrid fitness for binding NBS DNA” value was determined as 0.28.
In the case of QIHA it was 0.201; in that of QPHA, at most 0.2.
Take QCHA: the “one-hybrid fitness for binding NBS DNA” value came to 0.422.
For the variant QSHA, the “one-hybrid fitness for binding NBS DNA” value was determined as 0.275.
In the case of ADPD it was at most 0.2; in that of TEMV, at most 0.2; in that of FTMS, at most 0.2.
With MEGT the figure was at most 0.2; with APSI, at most 0.2.
With RVGH the figure was at most 0.2; with RVGD, at most 0.2; with RVGS, 0.463.
RVGP: the “one-hybrid fitness for binding NBS DNA” value was at most 0.2.
In the case of RVGT it was 0.491; in that of RVGN, at most 0.2; in that of RVGF, at most 0.2.
RVGR: the “one-hybrid fitness for binding NBS DNA” value amounted to 0.491.
With RVGM the figure was at most 0.2; with AKNC, at most 0.2; with RDQV, at most 0.2.
With QMHW the figure was at most 0.2.
As for MIEP, the “one-hybrid fitness for binding NBS DNA” value was at most 0.2.
In the case of EVLS it was at most 0.2; in that of MMLC, at most 0.2; in that of CVFT, at most 0.2.
In the case of HSNA it was at most 0.2.
For the variant QYYH, the “one-hybrid fitness for binding NBS DNA” value was at most 0.2.
With QYYS the figure was 0.312; with QYRP, 0.216.
With QYRD the figure was at most 0.2.
In the case of QYRN it was 0.38; in that of QYRH, 0.541.
QYIS: the “one-hybrid fitness for binding NBS DNA” value came to 0.202.
QYDH: the “one-hybrid fitness for binding NBS DNA” value is at most 0.2.
Regarding QYRS, the “one-hybrid fitness for binding NBS DNA” value is 0.644.
For the variant GEPE, the “one-hybrid fitness for binding NBS DNA” value was at most 0.2.
In the case of HWPK it was at most 0.2.
GQSC: the “one-hybrid fitness for binding NBS DNA” value is at most 0.2.
With RFKM the figure was at most 0.2.
On to AIRM, for which the “one-hybrid fitness for binding NBS DNA” value was at most 0.2.
In the case of RFKH it was at most 0.2.
With RCKS the figure was 0.612.
With RCKD the figure was at most 0.2; with RHKN, 0.205; with RFKS, 0.444.
As for RLKD, the “one-hybrid fitness for binding NBS DNA” value is at most 0.2.
With RFKN, the “one-hybrid fitness for binding NBS DNA” value was at most 0.2.
With RHKP the figure was at most 0.2; with RLKN, at most 0.2; with RHKS, 0.57.
In the case of RLKS it was 0.554; in that of RPKS, at most 0.2.
TSAW: the “one-hybrid fitness for binding NBS DNA” value was at most 0.2.
With RVSW the figure was at most 0.2; with DRFC, at most 0.2; with SYSC, at most 0.2.
Consider PYQW, for which the “one-hybrid fitness for binding NBS DNA” value was at most 0.2.
With SPAY the figure was at most 0.2; with KNRG, at most 0.2.
Regarding RSKS, the “one-hybrid fitness for binding NBS DNA” value turned out to be 0.567.
Turning to RAKH, the “one-hybrid fitness for binding NBS DNA” value came out at 0.36.
In the case of RSVS it was 0.285; in that of RAKS, 0.571.
With RAVS the figure was 0.239.
In the case of RIVS, the “one-hybrid fitness for binding NBS DNA” value was at most 0.2.
Take RIKS: the “one-hybrid fitness for binding NBS DNA” value was 0.499.
With RSKD the figure was at most 0.2.
With RIKP the figure was at most 0.2.
In the case of HGYR it was at most 0.2; in that of STVP, at most 0.2.
With PRHI, the “one-hybrid fitness for binding NBS DNA” value is at most 0.2.
With VTRH the figure was at most 0.2; with QTNL, 0.214; with RMAP, at most 0.2.
With RMFT the figure was 0.261.
In the case of RSAN it was at most 0.2; in that of RDAT, at most 0.2.
For the variant RMAT, the “one-hybrid fitness for binding NBS DNA” value was determined as 0.426.
For RLFT, the “one-hybrid fitness for binding NBS DNA” value worked out at 0.238.
In the case of RIAT it was 0.376; in that of RSAT, 0.414.
In the case of RIFT it was at most 0.2; in that of RLAD, at most 0.2; in that of RLAT, 0.423.
With RIAD, the “one-hybrid fitness for binding NBS DNA” value is at most 0.2.
In the case of LYNV it was at most 0.2.
In the case of GATD it was at most 0.2; in that of PPMS, at most 0.2.
For HKTC, the “one-hybrid fitness for binding NBS DNA” value is at most 0.2.
In the case of MLVG it was at most 0.2; in that of YTRD, at most 0.2; in that of RCAV, at most 0.2.
In the case of RHFT it was 0.245.
For RHAT, the “one-hybrid fitness for binding NBS DNA” value stood at 0.432.
With RHAH the figure was at most 0.2; with RAFT, 0.242; with RCAT, 0.515.
Take RAAP: the “one-hybrid fitness for binding NBS DNA” value is at most 0.2.
In the case of RAAT it was 0.364; in that of RPAT, at most 0.2.
As to RFAT, the “one-hybrid fitness for binding NBS DNA” value was at most 0.2.
In the case of TFCI it was at most 0.2.
In the case of NDTY it was at most 0.2; in that of AWHV, at most 0.2; in that of HGAR, at most 0.2.
With EIKR the figure was at most 0.2; with WKER, at most 0.2.
RSQR: the “one-hybrid fitness for binding NBS DNA” value is 0.44.
In the case of RSQP it was at most 0.2.
With RPQR the figure was at most 0.2; with RDQR, at most 0.2; with RCQR, 0.512.
With RFQR, the “one-hybrid fitness for binding NBS DNA” value is 0.282.
In the case of FPQS it was at most 0.2; in that of RQNH, 0.34; in that of RQHF, at most 0.2.
Regarding RQHK, the “one-hybrid fitness for binding NBS DNA” value is at most 0.2.
In the case of RQSP it was at most 0.2; in that of RQSS, 0.446; in that of RQSN, at most 0.2.
In the case of RQVT, the “one-hybrid fitness for binding NBS DNA” value worked out at 0.216.
With RQDS the figure was at most 0.2; with RQKQ, 0.244.
With RQNS the figure was 0.48; with RQKT, 0.63.
With RQHT the figure was 0.417.
As for SYHE, the “one-hybrid fitness for binding NBS DNA” value was at most 0.2.
For the variant SRKD, the “one-hybrid fitness for binding NBS DNA” value was at most 0.2.
In the case of HWGA it was at most 0.2; in that of RMER, 0.227; in that of EGHG, at most 0.2.
In the case of DQTE it was at most 0.2.
For MCRV, the “one-hybrid fitness for binding NBS DNA” value is at most 0.2.
Consider RQCP, for which the “one-hybrid fitness for binding NBS DNA” value is at most 0.2.
Consider RQST, for which the “one-hybrid fitness for binding NBS DNA” value is 0.474.
With RQNT the figure was 0.53.
As for RQCT, the “one-hybrid fitness for binding NBS DNA” value was determined as 0.382.
With RQCH the figure was at most 0.2; with RQAD, at most 0.2; with RQNP, at most 0.2.
In the case of RQDT it was 0.268.
With RQFT the figure was 0.204.
On to RQSG, for which the “one-hybrid fitness for binding NBS DNA” value is at most 0.2.
With RQAT the figure was 0.385; with RQGT, 0.351.
As to SAEQ, the “one-hybrid fitness for binding NBS DNA” value was at most 0.2.
With SIIG the figure was at most 0.2.
In the case of HRTH it was at most 0.2.
In the case of VQPC, the “one-hybrid fitness for binding NBS DNA” value is at most 0.2.
In the case of RQAH it was at most 0.2.
With RQFS the figure was 0.206; with RQPT, at most 0.2; with RQAS, 0.38.
In the case of RQRT it was 0.615; in that of RQYT, 0.353.
As for PKKW, the “one-hybrid fitness for binding NBS DNA” value was at most 0.2.
With TRLN the figure was at most 0.2.
In the case of IGRT it was at most 0.2.
With QQRV the figure was 0.493; with QQYV, at most 0.2; with QQKV, 0.533.
QQVV: the “one-hybrid fitness for binding NBS DNA” value is at most 0.2.
In the case of QQDV, the “one-hybrid fitness for binding NBS DNA” value was at most 0.2.
For the variant QQFV, the “one-hybrid fitness for binding NBS DNA” value is at most 0.2.
In the case of VRMV it was at most 0.2; in that of RRAA, 0.664; in that of RCFA, at most 0.2.
With RSFA the figure was at most 0.2.
With RCAA the figure was 0.234; with RPAA, at most 0.2.
On to RRFA, for which the “one-hybrid fitness for binding NBS DNA” value was determined as 0.569.
